PubChem BioAssay (EPA / NIEHS)
Inconclusive results are not listed. The source made the active and inactive calls. The calls were made as follows, unless noted: active = hit-call score of the fitted dose curve at least 0.9, where 1 is the maximum; inactive = score below 0.9.

Columns and labels:
[1] = molecular target: Thyroid hormone receptor alpha (Rattus norvegicus) + Thyroid hormone receptor beta (Rattus norvegicus) (UniProt P18113+P63059); experiment: TOX21_TR_LUC_GH3_Antagonist_Followup: Tox21 GH3 Thyroid Hormone Receptor Antagonism Luciferase Follow-Up Assay (AID 2283942; active = hit-call score of the fitted dose curve at least 0.9, where 1 is the maximum)
Method in brief: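 Confirmatory qHTS, antagonist mode: T3 (1.0 nM final) + test cpd, 15 conc, 92 uM–5nM final, GH3 rat pituitary line, 24 h, 37C. Luc reporter, RLU vs DMSO.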

THRA (gene 7067) = THRA (gene 7067) (UniProt P10827); experiment: TOX21_TRA_COA_Antagonist_Followup_ratio: Tox21 Thyroid Hormone Receptor alpha Antagonism through Coactivator Recruitment Follow-Up Assay, Ratio (AID 2283953; active = hit-call score of the fitted dose curve at least 0.9, where 1 is the maximum)
Method in brief: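 This follow-up to the GH3 luciferase screen checks specificity in a cell-free format. It measures SRC-2 coactivator peptide binding to TRα LBD by TR-FRET and scores loss of ratio signal relative to DMSO.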

THRB (gene 7068) [2] = molecular target: THRB (gene 7068) (UniProt P10828); experiment: TOX21_TRB_BLA_Antagonist_Followup_ratio: Tox21 Thyroid Hormone Receptor beta Antagonism Beta-lactamase (BLA) Follow-Up Assay, Ratio (AID 2283958; active = hit-call score of the fitted dose curve at least 0.9, where 1 is the maximum)
Method in brief: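 In this antagonist-mode follow-up, a stably integrated GAL4-TRβ LBD fusion drives a UAS-beta-lactamase reporter in HEK293T cells. Loss of ratio signal relative to DMSO after 18 h treatment indicates activity; parallel CellTiter-Glo flags cytotoxicity.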

[3] = TOX21_TRB_BLA_Antagonist_Followup_viability: Viability Assessment in the Tox21 Thyroid Hormone Receptor beta Antagonism Beta-lactamase (BLA) Follow-Up Assay (AID 2283961; active = hit-call score of the fitted dose curve at least 0.9, where 1 is the maximum)
Method in brief: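 ATP-based CellTiter-Glo luminescence (30 min, room temperature) run in the same wells as the TRβ-bla readout. Cells: GeneBLAzer HEK293T expressing GAL4-TRβ LBD, exposed 18 h at 37C to compounds at 11 concentrations in triplicate, stripped-serum medium.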

THRB (gene 7068) [4] = molecular target: THRB (gene 7068) (UniProt P10828); experiment: TOX21_TRB_COA_Antagonist_Followup_ratio: Tox21 Thyroid Hormone Receptor beta Antagonism through Coactivator Recruitment Follow-Up Assay, Ratio (AID 2283967; active = hit-call score of the fitted dose curve at least 0.9, where 1 is the maximum)
Method in brief: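 Test compound was incubated with 5.0 nM GST-TRβ LBD in 0.10% BSA. Then 200 nM fluorescein-SRC-2 peptide and 2 nM terbium anti-GST antibody were added. TR-FRET (520:495 nm) was measured and normalized to DMSO and T3 controls.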

[5] = molecular target: Retinoic acid receptor RXR-alpha (Homo sapiens) (UniProt P19793); experiment: TOX21_TR_RXR_BLA_Antagonist_Followup_ratio: Tox21 Thyroid Hormone Receptor beta Retinoid X Receptor alpha (RXRa) Antagonism Beta-lactamase (BLA) Follow-Up Assay, Ratio (AID 2283972; active = hit-call score of the fitted dose curve at least 0.9, where 1 is the maximum)
Method in brief: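 After 5 h attachment at 37C, HEK293T RXRa-bla cells (2,500/well, 2% charcoal-stripped FBS, no phenol red) received compounds at 11 concentrations in triplicate for 16 h. Beta-lactamase read as 460:530 nm ratio after 2 h RT substrate loading.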

[6] = TOX21_TR_RXR_BLA_Antagonist_Followup_viability: Viability Assessment in the Tox21 Thyroid Hormone Receptor beta Retinoid X Receptor alpha (RXRa) Antagonism Beta-lactamase (BLA) Follow-Up Assay (AID 2283979; active = hit-call score of the fitted dose curve at least 0.9, where 1 is the maximum)
Method in brief: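 Follow-up compounds (11 concentrations, triplicate) were incubated 16 h at 37C/5% CO2 with HEK293T RXRa-bla cells seeded at 2,500/well in charcoal-stripped-serum medium. ATP content by CellTiter-Glo luminescence gave viability; curves fitted in both directions against DMSO.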

[7] = CCTE_Harrill_HTTr_Viability_DMEM_6hr: (Pilot) CCTE's 6-hour Cell Viability Assessment for the High-Throughput Transcriptomics (HTTr) Platform, in MCF-7 cells cultured in DMEM + 10% fetal bovine serum, Harrill Lab (AID 2283973)
Method in brief: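 MCF-7 cells in DMEM + 10% FBS, eight-point dilution series, 6 h exposure. Membrane integrity by propidium iodide exclusion with high-content imaging; bidirectional fit versus DMSO.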

[8] = CCTE_Harrill_HTTr_Viability_DMEM_12hr: (Pilot) CCTE's 12-hour Cell Viability Assessment for the High-Throughput Transcriptomics (HTTr) Platform, in MCF-7 cells cultured in DMEM + 10% fetal bovine serum, Harrill Lab (AID 2283974)
Method in brief: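 MCF-7 cells in DMEM + 10% FBS exposed 12 h to an eight-point dilution series; membrane integrity scored by propidium iodide exclusion with high-content imaging, bidirectional fitting versus DMSO.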

[9] = CCTE_Harrill_HTTr_Viability_DMEM_24hr: (Pilot) CCTE's 24-hour Cell Viability Assessment for the High-Throughput Transcriptomics (HTTr) Platform, in MCF-7 cells cultured in DMEM + 10% fetal bovine serum, Harrill Lab (AID 2283975)
Method in brief: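 MCF-7 cells in DMEM with 10% FBS exposed for 24 hours to an eight-point dilution series. Membrane integrity by propidium iodide exclusion with high content imaging; bidirectional fit against DMSO.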

[10] = CCTE_Harrill_HTTr_Viability_PRF_DMEM_6hr: (Pilot) CCTE's 6-hour Cell Viability Assessment for the High-Throughput Transcriptomics (HTTr) Platform, in MCF-7 cells cultured phenol red-free DMEM + 10% charcoal-stripped fetal bovine serum, Harrill Lab (AID 2283976)
Method in brief: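 MCF-7 cells in phenol red-free DMEM with 10% charcoal-stripped FBS exposed 6 hours to an eight-point dilution series. Propidium iodide exclusion imaged; curves fitted bidirectionally against DMSO.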

[11] = CCTE_Harrill_HTTr_Viability_PRF_DMEM_12hr: (Pilot) CCTE's 12-hour Cell Viability Assessment for the High-Throughput Transcriptomics (HTTr) Platform, in MCF-7 cells cultured in phenol red-free DMEM + 10% charcoal-stripped fetal bovine serum, Harrill Lab (AID 2283977)
Method in brief: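 MCF-7 cells in phenol red-free DMEM with 10% charcoal-stripped FBS exposed 12 hours to an eight-point dilution series. Viability assessed by high-content imaging of propidium iodide exclusion; bidirectional fit versus DMSO.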

[12] = CCTE_Harrill_HTTr_Viability_PRF_DMEM_24hr: (Pilot) CCTE's 24-hour Cell Viability Assessment for the High-Throughput Transcriptomics (HTTr) Platform, in MCF-7 cells cultured in phenol red-free DMEM + 10% charcoal-stripped fetal bovine serum, Harrill Lab (AID 2283980)
Method in brief: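 MCF-7 cells in phenol red-free DMEM with 10% charcoal-stripped FBS, eight-point dilution series, 24 h exposure. Membrane integrity by propidium iodide exclusion with high content imaging; bidirectional fit vs DMSO.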

PGR (gene 5241) [13] = molecular target: PGR (gene 5241) (UniProt P06401); experiment: TOX21_PR_BLA_Followup_Antagonist_ratio: Tox21 HEK293 Progesterone Receptor (PR) Antagonism Beta-lactamase Follow-Up Assay, Ratio (AID 2283934; active = hit-call score of the fitted dose curve at least 0.9, where 1 is the maximum;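 also: PR-UAS-bla HEK293T cells stimulated with 1 nM R5020 agonist for 16 hr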)
Method in brief: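 Antagonist mode used 1 nM R5020 (final) as agonist on a beta-lactamase reporter line in HEK293T cells. Activity was taken from the substrate cleavage ratio after 16 hr exposure.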

[14] = TOX21_PR_BLA_Followup_Agonist_viability: Viability Assessment in the Tox21 HEK293 Progesterone Receptor (PR) Agonism Beta-lactamase Follow-Up Assay (AID 2283935; active = hit-call score of the fitted dose curve at least 0.9, where 1 is the maximum;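 also: signal loss means lower viability so actives are cytotoxic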)
Method in brief: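 Multiplexed viability counter-screen: ATP-coupled luciferase signal measured after 30 min at room temperature, following 16 hr compound treatment of PR-UAS-bla HEK293T cells grown in charcoal-stripped serum.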

[15] = TOX21_PR_BLA_Followup_Antagonist_viability: Viability Assessment in the Tox21 HEK293 Progesterone Receptor (PR) Antagonism Beta-lactamase Follow-Up Assay (AID 2283936; active = hit-call score of the fitted dose curve at least 0.9, where 1 is the maximum;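 also: hits lower the luminescence signal meaning cytotoxicity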)
Method in brief: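 PR-UAS-bla HEK293T cells (3,000/well, 2% charcoal-stripped FBS) given compound plus R5020 agonist, 16 h at 37C. CellTiter-Glo added after bla read, 30 min at room temperature; luminescence loss indicates cytotoxicity.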

PGR (gene 5241) [16] = molecular target: PGR (gene 5241) (UniProt P06401); experiment: TOX21_PR_LUC_Followup_Agonist: Tox21 HEK293 Progesterone Receptor (PR) Agonism Luciferase Follow-Up Assay (AID 2283937)
Method in brief: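 Agonist mode: reporter cells carrying PR-A and luciferase are treated 16 h with test compounds at 37C. Luciferase induction is measured by luminescence and fitted upward against DMSO.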

PGR (gene 5241) [17] = molecular target: PGR (gene 5241) (UniProt P06401); experiment: TOX21_PR_LUC_Followup_Antagonist: Tox21 HEK293 Progesterone Receptor (PR) Antagonism Luciferase Follow-Up Assay (AID 2283938; active = hit-call score of the fitted dose curve at least 0.9, where 1 is the maximum;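 also: curve fitted upward as signal gain over DMSO baseline despite antagonist label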)
Method in brief: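 Luminescence from ONE-Glo was measured 30 min after reagent addition, following 16 h exposure of HEK293-PR-A-luc cells (3,000/well, plated 5 h earlier) to DMSO-dissolved compounds at 37C; DMSO served as baseline.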

[18] = TOX21_PR_LUC_Followup_Antagonist_viability: Viability Assessment in the Tox21 HEK293 Progesterone Receptor (PR) Antagonism Luciferase Follow-Up Assay (AID 2283940; active = hit-call score of the fitted dose curve at least 0.9, where 1 is the maximum)
Method in brief: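 Cellular ATP, measured with luciferase-coupled CellTiter-Glo, served as the viability endpoint after HEK293-PR-A-luc cells were exposed to test compounds for 16 h at 37C.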

[19] = TOX21_PR_LUC_Followup_Agonist_viability: Viability Assessment in the Tox21 HEK293 Progesterone Receptor (PR) Agonism Luciferase Follow-Up Assay (AID 2283941; active = hit-call score of the fitted dose curve at least 0.9, where 1 is the maximum;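 also: loss of signal means cytotoxicity so actives lower viability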)
Method in brief: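 Luminescent ATP quantitation (CellTiter-Glo) serves as the read-out; a drop flags cytotoxic compounds. Cells are HEK293-PR-A-luc grown in 10% charcoal-stripped FBS, plated 3,000/well, and exposed to compound for 16 h.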

Measured: AC50

PGR (gene 5241), sequence (P06401 whole entry, looked up): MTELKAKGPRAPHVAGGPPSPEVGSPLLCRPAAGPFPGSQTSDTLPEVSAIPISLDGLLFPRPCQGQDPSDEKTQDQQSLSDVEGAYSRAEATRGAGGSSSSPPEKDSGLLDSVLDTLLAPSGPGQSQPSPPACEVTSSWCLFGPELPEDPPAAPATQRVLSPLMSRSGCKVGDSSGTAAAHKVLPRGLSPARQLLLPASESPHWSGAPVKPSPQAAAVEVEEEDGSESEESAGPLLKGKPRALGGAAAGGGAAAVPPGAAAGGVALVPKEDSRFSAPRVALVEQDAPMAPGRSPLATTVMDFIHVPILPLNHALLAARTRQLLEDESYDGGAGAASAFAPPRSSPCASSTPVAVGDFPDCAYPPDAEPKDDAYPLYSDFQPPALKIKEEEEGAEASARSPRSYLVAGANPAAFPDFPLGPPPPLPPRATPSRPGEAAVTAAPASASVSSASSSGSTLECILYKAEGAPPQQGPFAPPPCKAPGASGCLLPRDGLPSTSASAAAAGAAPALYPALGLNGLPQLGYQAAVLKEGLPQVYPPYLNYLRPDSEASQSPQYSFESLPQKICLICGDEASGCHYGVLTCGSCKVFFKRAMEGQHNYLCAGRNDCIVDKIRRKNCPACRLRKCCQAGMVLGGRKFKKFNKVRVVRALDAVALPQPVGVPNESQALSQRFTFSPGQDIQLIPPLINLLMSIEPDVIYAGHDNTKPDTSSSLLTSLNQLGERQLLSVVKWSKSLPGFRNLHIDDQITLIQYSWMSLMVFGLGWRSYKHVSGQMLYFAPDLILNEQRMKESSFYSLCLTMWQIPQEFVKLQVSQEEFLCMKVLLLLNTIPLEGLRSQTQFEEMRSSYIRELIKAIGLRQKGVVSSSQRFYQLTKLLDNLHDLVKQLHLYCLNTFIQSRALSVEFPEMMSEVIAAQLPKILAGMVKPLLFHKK
THRB (gene 7068), sequence (P10828 whole entry, looked up, the tested form may be a part): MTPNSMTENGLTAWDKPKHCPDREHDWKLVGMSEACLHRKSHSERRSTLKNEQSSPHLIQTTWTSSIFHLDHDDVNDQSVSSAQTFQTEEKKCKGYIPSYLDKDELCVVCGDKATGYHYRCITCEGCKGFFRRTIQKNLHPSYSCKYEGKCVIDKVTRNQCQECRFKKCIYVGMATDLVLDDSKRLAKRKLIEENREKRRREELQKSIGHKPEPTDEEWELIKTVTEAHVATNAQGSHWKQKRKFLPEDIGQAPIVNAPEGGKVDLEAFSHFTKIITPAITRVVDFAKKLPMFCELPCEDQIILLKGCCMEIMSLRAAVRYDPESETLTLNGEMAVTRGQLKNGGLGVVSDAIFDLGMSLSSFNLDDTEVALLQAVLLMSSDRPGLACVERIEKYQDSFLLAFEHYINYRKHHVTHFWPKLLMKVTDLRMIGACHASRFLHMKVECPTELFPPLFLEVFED
Retinoic acid receptor RXR-alpha (Homo sapiens), sequence (P19793 whole entry, looked up): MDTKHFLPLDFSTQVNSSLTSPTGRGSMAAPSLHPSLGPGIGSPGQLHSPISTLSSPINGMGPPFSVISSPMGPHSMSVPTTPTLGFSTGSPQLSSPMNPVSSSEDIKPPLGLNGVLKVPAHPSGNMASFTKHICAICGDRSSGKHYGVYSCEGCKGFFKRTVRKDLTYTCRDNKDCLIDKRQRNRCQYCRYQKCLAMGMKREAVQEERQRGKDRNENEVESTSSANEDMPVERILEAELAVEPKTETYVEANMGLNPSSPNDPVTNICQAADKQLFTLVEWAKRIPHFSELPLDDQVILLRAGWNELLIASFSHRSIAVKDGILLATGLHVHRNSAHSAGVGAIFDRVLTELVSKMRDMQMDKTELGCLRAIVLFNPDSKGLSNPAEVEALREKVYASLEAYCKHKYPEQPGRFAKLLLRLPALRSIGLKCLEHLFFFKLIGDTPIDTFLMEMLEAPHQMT
THRA (gene 7067), sequence (P10827 whole entry, looked up, the tested form may be a part): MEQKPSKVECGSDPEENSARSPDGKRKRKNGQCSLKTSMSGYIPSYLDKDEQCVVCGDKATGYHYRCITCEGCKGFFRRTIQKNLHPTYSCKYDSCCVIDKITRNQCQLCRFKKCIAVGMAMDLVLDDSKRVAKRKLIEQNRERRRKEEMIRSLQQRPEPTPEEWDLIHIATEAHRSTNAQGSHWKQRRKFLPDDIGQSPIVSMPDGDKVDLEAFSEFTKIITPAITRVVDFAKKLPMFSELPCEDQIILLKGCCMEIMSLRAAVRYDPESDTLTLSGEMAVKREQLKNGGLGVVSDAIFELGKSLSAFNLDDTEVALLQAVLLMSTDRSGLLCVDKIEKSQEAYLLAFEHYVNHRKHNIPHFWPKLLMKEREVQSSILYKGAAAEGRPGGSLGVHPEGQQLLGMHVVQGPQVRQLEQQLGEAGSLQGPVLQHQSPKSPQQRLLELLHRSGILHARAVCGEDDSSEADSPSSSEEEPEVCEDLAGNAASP

CO/N=C(/C1=NOCCO1)c1ccccc1Oc1ncnc(Oc2ccccc2Cl)c1F
active: [1] 16.5 µM | THRB (gene 7068) [2] 54.6 µM | [3] 38.3 µM | [6] 52 µM
inactive: THRA (gene 7067) | THRB (gene 7068) [4] | [5]

CC1(C)C(C=C(Cl)Cl)C1C(=O)OC(C#N)c1cccc(Oc2ccccc2)c1 (centres undefined)
inactive: [7] | [8] | [9] | [10] | [11] | [12]

C=CCOC(=O)C(C)(C)OC(=O)c1cc(-n2c(=O)cc(C(F)(F)F)n(C)c2=O)ccc1Cl
inactive: [7] | [8] | [9] | [10] | [11] | [12]

Cc1c(COC(=O)[C@@H]2[C@H](/C=C(\Cl)C(F)(F)F)C2(C)C)cccc1-c1ccccc1
inactive: [7] | [8] | [9] | [10] | [11] | [12]

CC1(C)CCC(=Cc2ccc(Cl)cc2)C1(O)Cn1cncn1 (centres undefined)
inactive: PGR (gene 5241) [13] | [14] | [15] | PGR (gene 5241) [16] | PGR (gene 5241) [17] | [18] | [19]

CCN(CC)C(=O)C(C)Oc1cccc2ccccc12 (centres undefined)
active: PGR (gene 5241) [13] 28.4 µM
inactive: [14] | [15] | PGR (gene 5241) [17] | [19]

N#Cc1c[nH]cc1-c1cccc2c1OC(F)(F)O2
inactive: [14] | [15] | [18] | [19]
active: PGR (gene 5241) [13] 2.42 µM | PGR (gene 5241) [17] 7.11 µM

CCOC(=O)C(C)OC(=O)c1cc(Oc2ccc(C(F)(F)F)cc2Cl)ccc1[N+](=O)[O-] (centres undefined)
inactive: [7] | [8] | [9] | [10] | [11] | [12]
